According to PubChem BioAssay AID623992 (NMMLSC, 2012):
Results with a measured potency or affinity are listed apart. The source made the active and inactive calls.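 Rule for the calls: active = compounds whose fitted half-maximal effective concentration for blocking dye efflux is below 100 µM; inactive = the rest.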

molecular target: Benomyl/methotrexate resistance protein (Candida albicans) (UniProt P28873); assay: CaMdr1 efflux pump inhibitor potency, dose response, singleplex, Cherry Pick2 set (AID 623992); details: S. cerevisiae AD/CaMDR1, Nile Red efflux, flow cytometry; series mostly up to 100 µM
Sequence (P28873 whole entry, looked up): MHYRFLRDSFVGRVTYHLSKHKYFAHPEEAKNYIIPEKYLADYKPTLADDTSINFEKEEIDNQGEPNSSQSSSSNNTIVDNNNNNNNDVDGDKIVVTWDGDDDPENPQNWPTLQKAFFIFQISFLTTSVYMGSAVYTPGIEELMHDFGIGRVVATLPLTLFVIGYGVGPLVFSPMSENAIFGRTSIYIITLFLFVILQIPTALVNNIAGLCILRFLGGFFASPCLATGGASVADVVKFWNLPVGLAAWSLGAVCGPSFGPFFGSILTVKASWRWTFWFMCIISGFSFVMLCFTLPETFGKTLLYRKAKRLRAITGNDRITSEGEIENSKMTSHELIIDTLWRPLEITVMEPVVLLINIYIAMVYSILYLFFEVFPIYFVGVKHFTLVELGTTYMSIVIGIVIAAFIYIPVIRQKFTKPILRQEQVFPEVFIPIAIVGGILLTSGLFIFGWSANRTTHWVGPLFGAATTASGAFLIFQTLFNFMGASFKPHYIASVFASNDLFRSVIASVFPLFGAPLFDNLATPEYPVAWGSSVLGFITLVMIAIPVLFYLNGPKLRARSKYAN

Structure (SMILES) | outcome
O=C(C1CCCN(c2ncnc3c2nc2n3CCCCC2)C1)N1CCN(c2ccccc2)CC1 (stereo unspecified) | inactive
O=C(C[n+]1cc(-c2ccccc2)n2c1CCC2)N1c2ccccc2Sc2ccccc21 | inactive
O=C(NC1CCCc2c1cnn2-c1ccccc1F)c1ccccn1 (stereo unspecified) | inactive
CC(C)C(=O)N1CCC2(CC1)Oc1ccc(F)cc1C(=O)C21CC(c2ccccc2)=NO1 (stereo unspecified) | inactive
NS(=O)(=O)c1ccc(N2N=C(c3ccccc3)CC2c2ccccc2)cc1 (stereo unspecified) | inactive
OCCN1CCN(CC/C=C2/c3ccccc3Sc3ccc(C(F)(F)F)cc32)CC1 | inactive
CC(C)C(=O)N1CCN(c2ccccc2NC(=O)c2ccc3c(c2)OCCO3)CC1 | inactive
COc1ccc2c(c1)OC[C@H]1[C@H]2N2C(=O)c3ccc(C)cc3NC(=O)[C@@]2(C)[C@H]1c1ccccc1 | inactive
NS(=O)(=O)c1ccc(N2N=C(c3ccccc3)CC2c2cccc(Br)c2)cc1 (stereo unspecified) | inactive
O=C(C[n+]1cc(-c2ccc(Cl)cc2)n2c1CCC2)N1c2ccccc2Sc2ccccc21 | inactive
O=C(C[n+]1cc(-c2ccc(F)cc2)n2c1CCC2)N1c2ccccc2Sc2ccccc21 | inactive
Cc1ccc(O)c(C(=O)c2cnc3c(c2)CN(CCC(C)C)C(=O)N3)c1 | inactive
NC1=NC[C@H](Cc2ccc(O)cc2)N1CCc1cc(C(F)(F)F)cc(C(F)(F)F)c1 | inactive
O=C(Nc1ccccc1)C1=C[C@@H](c2ccc(C(F)(F)F)cc2)C[C@@H](OCCCCO)O1 | inactive
CCN(CC)CCC(c1ccc(N(C)C)cc1)c1c(OC)cc(OC)c2ccc(=O)oc12 (stereo unspecified) | inactive
Cc1ccc(C2CC(c3ccccc3)=NN2c2ccc(S(N)(=O)=O)cc2)cc1 (stereo unspecified) | inactive

Structure (SMILES) | outcome
O=C(NCCC1=CCCCC1)C1CCC(CNc2nc(=S)[nH]c3ccccc23)CC1 (stereo unspecified) | inactive
NC1=NC[C@H](Cc2ccccc2)N1CCCCC1CCCCC1 | inactive
C[C@@]12C(=O)Nc3cc(F)c(F)cc3C(=O)N1[C@H]1c3cc(Cl)ccc3OC[C@@H]1[C@@H]2c1ccccc1 | inactive
COc1ccc(CNC(=O)C(C#N)c2nc3ccccc3nc2N2CCN(C)CC2)cc1 (stereo unspecified) | inactive
CCOc1cccc2sc(NC(=O)c3ccc(Br)s3)nc12 | inactive
NS(=O)(=O)c1ccc(N2N=C(c3ccc(Br)cc3)CC2c2ccc(F)cc2)cc1 (stereo unspecified) | inactive
CCCCN1Cc2cc(C(=O)c3cc(OC)ccc3O)cnc2NC1=O | inactive
COc1ccc(CNC(=O)C(C#N)c2nc3ccccc3nc2N2CCCC2)cc1 (stereo unspecified) | inactive
Cc1cccc(C2CC(c3ccccc3)=NN2c2ccc(S(N)(=O)=O)cc2)c1 (stereo unspecified) | inactive
NC1=NC[C@@H](Cc2ccc(O)cc2)N1CCCCC1CCCCC1 | inactive
CCO[C@@H]1OC(C(=O)Nc2ccccc2)=C[C@H](c2ccccc2)[C@H]1CCCO | inactive
CCCCCc1cc(=O)oc2c(C(CCN3CCCC(C)C3)c3ccc(N(C)C)cc3)c(OC)cc(OC)c12 (stereo unspecified) | inactive
C[C@H](CO)N1C[C@H](C)[C@@H](CN(C)S(=O)(=O)c2ccccc2)Oc2c(NC(=O)Nc3ccccc3)cccc2C1=O | inactive
COc1cc(OC)c2ccc(=O)oc2c1C(CCN1CCCC1)c1ccc(N(C)C)cc1 (stereo unspecified) | inactive
COc1ccc(C2CC(c3cccc(OC)c3)=NN2c2ccc(S(N)(=O)=O)cc2)cc1 (stereo unspecified) | inactive
